Source: PMC5540273 (PLoS ONE, 2017)

How the values were obtained:
Settings in all cases: concentration: 1 μM, replicates: in singlicate; n = 1
MYLK4 = tested on: MYLK4
MYLK = tested on: MYLK
MYO3A = tested on: MYO3A
MYO3B = tested on: MYO3B
NDR1 = tested on: T1, NDR1
T1 construct: gene STK38

NDR2 = tested on: NDR2
NEK10 = tested on: NEK10
NEK11 = tested on: NEK11
NEK1 = tested on: NEK1
NEK2 = tested on: NEK2
NEK3 = tested on: NEK3
NEK4 = tested on: NEK4
NEK5 = tested on: NEK5
NEK6 = tested on: NEK6
NEK7 = tested on: NEK7
NEK9 = tested on: NEK9
NIK = tested on: T2, NIK
T2 construct: gene MAP3K14

NIM1 = tested on: T3, NIM1
T3 construct: gene MGC42105

NLK = tested on: NLK
OSR1 = tested on: T4, OSR1
T4 construct: gene OXSR1
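Further: KINOMEscan kinase panel screen.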

SMILES	%Inh (MYLK4) [%]	%Inh (MYLK) [%]	%Inh (MYO3A) [%]	%Inh (MYO3B) [%]	%Inh (NDR1) [%]	%Inh (NDR2) [%]	%Inh (NEK10) [%]	%Inh (NEK11) [%]	%Inh (NEK1) [%]	%Inh (NEK2) [%]	%Inh (NEK3) [%]	%Inh (NEK4) [%]	%Inh (NEK5) [%]	%Inh (NEK6) [%]	%Inh (NEK7) [%]	%Inh (NEK9) [%]	%Inh (NIK) [%]	%Inh (NIM1) [%]	%Inh (NLK) [%]	%Inh (OSR1) [%]
CN1CCC(n2cnc(-c3ccc(F)cc3)c2-c2ccnc(NC3CCNCC3)n2)CC1 [SB-229482]	11	5	14	0	0	0	13	0	0	0	9	0	0	12	1	21	0	54	52	0
Nc1nc(-c2ccccn2)c(-c2ccnc3ccccc23)s1 [GW548057]	16	10	51	0	31	52	11	36	2	0	8	0	20	0	0	0	22	38	30	8
FC(F)(F)c1ccc(-c2cc(-c3c[nH]nc3-c3ccccn3)ccn2)cc1 [GW599550]	1	21	27	0	22	9	17	24	9	1	4	0	0	0	6	52	0	11	22	0
CCn1c(-c2ccncc2)nc2cnccc21 [SB-735216]	0	24	19	0	28	0	0	51	0	8	14	8	0	6	6	0	15	25	4	15
FC(F)(F)c1ccc(-c2nn3ncccc3c2-c2ccnc(Nc3cccc(C(F)(F)F)c3)n2)cc1 [GW828205]	1	40	0	0	19	0	0	0	0	0	15	0	0	0	0	0	0	0	10	0
CC(=O)Nc1n[nH]c2ncc(-c3ccccc3)cc12 [SB-548492]	28	23	25	0	8	17	0	18	0	9	20	25	5	8	19	7	3	100	24	9
Cc1ccc(NC(=O)c2cccc(C#N)c2)cc1-c1ccc(C(=O)Nc2ccncc2)cc1 [GSK1398463]	7	14	0	0	0	0	1	0	27	28	25	18	11	0	0	4	0	8	1	31
CSc1nn2c(=O)cc(N3CCOCC3)nc2n1Cc1cccc(Cl)c1Cl [GSK2347225]	4	12	0	0	23	0	29	0	0	0	1	0	18	17	37	47	0	21	21	6
COc1ccc(Nc2nccc(N3CCC(NC(=O)Nc4ccc5c(c4)OCO5)C3)n2)cc1 (stereo not drawn) [GSK1379745]	0	25	0	3	0	0	0	0	0	0	0	3	25	7	3	0	1	22	0	12
O=C(NCCCN1CCCC1=O)c1cnc(NCc2cc(Cl)ccc2Cl)nc1NC1CCNCC1	3	11	0	0	0	0	0	0	0	7	37	0	0	0	0	0	0	0	2	0
COc1ccc(-c2oc3ncnc(N)c3c2-c2ccc(OC)cc2)cc1 [SB-589132]	9	18	25	0	15	37	49	45	9	5	17	20	31	0	0	19	33	37	4	0
Cl.Cn1ccc(-c2cccc(Nc3ccnc4cc(-c5nccs5)ccc34)c2)n1 [GW525701]	0	7	43	0	19	0	4	15	0	0	17	0	0	0	0	0	51	18	6	15
